About 6,500 targets were measured; listed, in parts, are those with a hit and a random draw of the rest. About 2% of all pairs of compound and target were hits. Unmarked numbers belong to inactive results.

UniProt P28340, sequence (P28340 whole entry, looked up): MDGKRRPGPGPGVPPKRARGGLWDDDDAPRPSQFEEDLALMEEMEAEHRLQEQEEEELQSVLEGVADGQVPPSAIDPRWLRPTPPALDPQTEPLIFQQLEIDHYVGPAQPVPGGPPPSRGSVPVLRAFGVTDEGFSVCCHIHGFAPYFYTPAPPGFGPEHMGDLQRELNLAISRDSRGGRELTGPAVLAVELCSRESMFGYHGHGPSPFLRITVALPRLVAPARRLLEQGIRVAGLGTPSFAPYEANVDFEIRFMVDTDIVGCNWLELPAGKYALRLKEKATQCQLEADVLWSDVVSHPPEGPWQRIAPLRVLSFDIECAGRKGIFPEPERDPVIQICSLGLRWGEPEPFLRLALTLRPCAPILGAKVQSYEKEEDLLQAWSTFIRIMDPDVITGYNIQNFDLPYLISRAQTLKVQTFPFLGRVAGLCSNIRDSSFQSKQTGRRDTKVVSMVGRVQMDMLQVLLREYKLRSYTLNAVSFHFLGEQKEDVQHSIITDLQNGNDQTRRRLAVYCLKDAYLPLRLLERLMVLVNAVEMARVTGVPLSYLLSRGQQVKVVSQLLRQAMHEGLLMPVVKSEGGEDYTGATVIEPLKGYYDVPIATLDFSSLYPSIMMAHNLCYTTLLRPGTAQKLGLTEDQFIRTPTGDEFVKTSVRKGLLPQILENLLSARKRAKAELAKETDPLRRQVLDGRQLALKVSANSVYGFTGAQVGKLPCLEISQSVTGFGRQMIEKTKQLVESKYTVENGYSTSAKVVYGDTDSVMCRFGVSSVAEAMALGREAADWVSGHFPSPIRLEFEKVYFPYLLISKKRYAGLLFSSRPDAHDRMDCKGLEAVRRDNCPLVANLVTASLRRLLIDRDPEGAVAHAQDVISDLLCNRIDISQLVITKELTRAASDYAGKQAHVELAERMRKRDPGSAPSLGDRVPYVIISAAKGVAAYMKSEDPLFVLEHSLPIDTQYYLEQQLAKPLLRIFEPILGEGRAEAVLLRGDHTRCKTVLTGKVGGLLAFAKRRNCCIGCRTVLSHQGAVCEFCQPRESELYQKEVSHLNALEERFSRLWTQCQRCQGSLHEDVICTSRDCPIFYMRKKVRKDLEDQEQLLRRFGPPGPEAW
UniProt P14625, sequence (P14625 whole entry, looked up): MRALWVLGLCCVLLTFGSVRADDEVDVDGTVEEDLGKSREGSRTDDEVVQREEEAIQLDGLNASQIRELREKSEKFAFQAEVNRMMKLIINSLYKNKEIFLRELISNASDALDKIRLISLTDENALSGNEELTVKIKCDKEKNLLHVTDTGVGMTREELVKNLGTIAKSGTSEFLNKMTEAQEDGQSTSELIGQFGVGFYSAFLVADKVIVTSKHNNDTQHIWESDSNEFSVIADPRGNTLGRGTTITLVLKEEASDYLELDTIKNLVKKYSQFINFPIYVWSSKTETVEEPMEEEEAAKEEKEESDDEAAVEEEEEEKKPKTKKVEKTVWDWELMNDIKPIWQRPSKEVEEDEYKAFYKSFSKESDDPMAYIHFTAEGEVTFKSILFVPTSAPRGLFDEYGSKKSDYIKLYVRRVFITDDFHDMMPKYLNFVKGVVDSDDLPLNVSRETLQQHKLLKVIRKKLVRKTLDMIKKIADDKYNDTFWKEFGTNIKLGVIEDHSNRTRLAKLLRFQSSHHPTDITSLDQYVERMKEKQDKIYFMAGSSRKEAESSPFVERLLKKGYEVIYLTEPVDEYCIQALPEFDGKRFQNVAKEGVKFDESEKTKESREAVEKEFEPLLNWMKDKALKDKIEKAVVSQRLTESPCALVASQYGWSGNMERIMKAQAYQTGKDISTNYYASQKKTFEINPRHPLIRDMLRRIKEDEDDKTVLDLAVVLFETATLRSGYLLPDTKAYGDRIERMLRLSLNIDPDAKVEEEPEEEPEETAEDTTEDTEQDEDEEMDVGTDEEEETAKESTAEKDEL
UniProt O95602, sequence (O95602 whole entry, looked up): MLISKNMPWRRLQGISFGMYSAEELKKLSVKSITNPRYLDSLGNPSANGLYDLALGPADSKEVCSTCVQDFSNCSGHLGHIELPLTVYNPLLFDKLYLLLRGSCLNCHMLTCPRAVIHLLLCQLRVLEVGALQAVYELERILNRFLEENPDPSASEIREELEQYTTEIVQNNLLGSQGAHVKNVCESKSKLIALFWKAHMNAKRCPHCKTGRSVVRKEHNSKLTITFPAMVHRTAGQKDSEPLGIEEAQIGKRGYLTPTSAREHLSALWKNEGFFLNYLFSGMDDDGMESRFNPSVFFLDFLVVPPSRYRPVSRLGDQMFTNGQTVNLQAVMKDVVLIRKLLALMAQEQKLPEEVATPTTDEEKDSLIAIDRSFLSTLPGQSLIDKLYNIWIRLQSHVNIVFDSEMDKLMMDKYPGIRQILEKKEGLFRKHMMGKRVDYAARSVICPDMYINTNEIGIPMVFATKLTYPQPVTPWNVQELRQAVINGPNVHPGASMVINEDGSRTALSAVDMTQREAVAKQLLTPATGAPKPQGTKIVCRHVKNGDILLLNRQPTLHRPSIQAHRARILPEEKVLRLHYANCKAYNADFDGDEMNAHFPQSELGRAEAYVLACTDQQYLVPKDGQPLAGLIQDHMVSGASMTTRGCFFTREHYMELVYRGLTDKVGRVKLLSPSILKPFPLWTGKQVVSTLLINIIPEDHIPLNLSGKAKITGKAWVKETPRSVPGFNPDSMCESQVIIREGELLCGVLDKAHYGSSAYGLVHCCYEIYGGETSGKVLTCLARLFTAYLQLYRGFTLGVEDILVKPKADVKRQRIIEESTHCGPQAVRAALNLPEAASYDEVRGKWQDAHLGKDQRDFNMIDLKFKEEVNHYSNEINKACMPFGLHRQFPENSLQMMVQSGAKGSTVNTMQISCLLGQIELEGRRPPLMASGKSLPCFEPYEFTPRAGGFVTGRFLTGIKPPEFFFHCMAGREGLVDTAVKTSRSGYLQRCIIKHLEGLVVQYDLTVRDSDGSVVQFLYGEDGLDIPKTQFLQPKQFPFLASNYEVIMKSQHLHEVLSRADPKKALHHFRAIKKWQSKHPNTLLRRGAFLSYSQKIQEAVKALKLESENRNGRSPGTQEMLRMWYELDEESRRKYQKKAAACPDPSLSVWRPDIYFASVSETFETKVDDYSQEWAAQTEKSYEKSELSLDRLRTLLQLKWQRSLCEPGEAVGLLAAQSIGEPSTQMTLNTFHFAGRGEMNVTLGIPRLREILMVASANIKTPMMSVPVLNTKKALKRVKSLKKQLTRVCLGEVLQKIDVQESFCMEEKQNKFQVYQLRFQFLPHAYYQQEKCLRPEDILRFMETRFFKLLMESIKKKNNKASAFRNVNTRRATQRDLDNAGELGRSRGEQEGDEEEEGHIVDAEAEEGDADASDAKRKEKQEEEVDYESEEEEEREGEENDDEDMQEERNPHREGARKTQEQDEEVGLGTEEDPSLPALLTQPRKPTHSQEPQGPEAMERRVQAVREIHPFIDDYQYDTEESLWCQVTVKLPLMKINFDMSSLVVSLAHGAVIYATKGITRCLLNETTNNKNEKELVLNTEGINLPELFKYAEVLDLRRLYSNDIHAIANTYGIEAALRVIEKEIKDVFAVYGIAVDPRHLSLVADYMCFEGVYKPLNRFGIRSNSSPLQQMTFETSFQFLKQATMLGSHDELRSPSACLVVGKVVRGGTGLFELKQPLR
UniProt P23246, sequence (P23246 whole entry): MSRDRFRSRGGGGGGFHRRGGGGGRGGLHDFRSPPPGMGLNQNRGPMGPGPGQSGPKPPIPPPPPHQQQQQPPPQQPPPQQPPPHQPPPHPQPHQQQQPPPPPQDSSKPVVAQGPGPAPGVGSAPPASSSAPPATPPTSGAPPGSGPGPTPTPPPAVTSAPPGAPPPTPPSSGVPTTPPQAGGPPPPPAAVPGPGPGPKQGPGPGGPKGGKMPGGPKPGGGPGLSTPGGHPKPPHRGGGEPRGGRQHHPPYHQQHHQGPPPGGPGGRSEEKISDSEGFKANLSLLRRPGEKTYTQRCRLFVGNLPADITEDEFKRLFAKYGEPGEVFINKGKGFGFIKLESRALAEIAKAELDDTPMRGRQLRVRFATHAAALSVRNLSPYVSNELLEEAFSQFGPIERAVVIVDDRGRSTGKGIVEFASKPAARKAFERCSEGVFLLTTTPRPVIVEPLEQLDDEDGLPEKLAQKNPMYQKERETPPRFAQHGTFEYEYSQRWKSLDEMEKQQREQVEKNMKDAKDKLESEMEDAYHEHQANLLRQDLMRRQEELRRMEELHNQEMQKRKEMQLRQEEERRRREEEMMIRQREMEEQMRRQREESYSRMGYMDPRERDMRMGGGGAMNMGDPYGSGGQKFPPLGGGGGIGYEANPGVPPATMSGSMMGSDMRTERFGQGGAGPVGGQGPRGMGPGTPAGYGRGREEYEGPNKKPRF
UniProt P22307, sequence (P22307 whole entry, looked up): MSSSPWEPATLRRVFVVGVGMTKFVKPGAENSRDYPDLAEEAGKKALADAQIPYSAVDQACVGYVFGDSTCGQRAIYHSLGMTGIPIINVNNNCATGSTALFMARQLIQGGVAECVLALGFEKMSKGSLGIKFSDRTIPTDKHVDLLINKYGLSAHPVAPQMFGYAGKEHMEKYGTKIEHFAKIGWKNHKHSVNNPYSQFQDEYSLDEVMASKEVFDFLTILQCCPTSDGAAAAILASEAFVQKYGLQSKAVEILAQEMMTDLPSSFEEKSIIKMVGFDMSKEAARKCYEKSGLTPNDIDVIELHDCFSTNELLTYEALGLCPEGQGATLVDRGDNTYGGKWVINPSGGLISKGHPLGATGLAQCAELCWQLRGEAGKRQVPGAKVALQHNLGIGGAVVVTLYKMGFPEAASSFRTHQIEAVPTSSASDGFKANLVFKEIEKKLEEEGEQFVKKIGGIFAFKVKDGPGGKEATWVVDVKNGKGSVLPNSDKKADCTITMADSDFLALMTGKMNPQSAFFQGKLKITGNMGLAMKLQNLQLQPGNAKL

Compound in this assay: COC(=O)C#Cc1ccccc1 [methyl 3-phenylpropiolate]
Nature of the assay: log2 ratio of iodoacetamide-alkyne labeling of the cysteine site, DMSO over compound (competition); higher = stronger covalent engagement of the cysteine by the compound, active = 1 or more. To be noted: 500 µM; treatment time 1 h; system: HEK293T cell lysate. In outline:
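Reporter intensities give each cysteine's log2 competition ratio as the mean of control channels over the mean of compound channels. The samples were HEK293T lysate (2 mg/mL) given vehicle or electrophile (500 µM, 1 h, ambient temperature), then iodoacetamide alkyne (1 h), followed by click coupling to sCIP-TMT reagents, pooling, trypsin digestion overnight at 37 °C, streptavidin enrichment, acid elution, Orbitrap Eclipse LC-MS/MS with FAIMS and FragPipe quantification. Duplicate channels and three replicates were run, and cysteines quantified in only one replicate were discarded.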
In the case of SFPQ C297 (UniProt P23246), the “log2 ratio of iodoacetamide-alkyne labeling” value (“log2 ratio” for short) was -0.122. On to UniProt P14618_C424, for which the “log2 ratio” value was -0.246. EEF2 C369 (UniProt P13639): the “log2 ratio” value is 0.24. For the target HCFC1 C1895 (UniProt P51610), the “log2 ratio” value is 1.09 (active). With FLNA C2107 (UniProt P21333), the “log2 ratio” value is 0.12. Take CCT5 C377 (UniProt P48643): the “log2 ratio” value is 0.18. With RANBP2 C3071 (UniProt P49792) the figure was 0.0882; with MTOR C300 (UniProt P42345), 0.376; with ETFB C71 (UniProt P38117), 0.579. Turning to ATIC C363 (UniProt P31939), the “log2 ratio” value was 0.3. With LDHB C294 (UniProt P07195) the figure was -0.0731; with POLR1A C613 (UniProt O95602), 0.472; with ACAA1 C123 (UniProt P09110), -0.0075.

Take GALK1 C351 (UniProt P51570): the “log2 ratio” value was 0.243.

Consider POLD1 C837 (UniProt P28340), for which the “log2 ratio” value was 1.16 (active). As for RAP1GDS1 C85 (UniProt P52306), the “log2 ratio” value is 0.197. Take MBD3 C266 (UniProt O95983): the “log2 ratio” value was 0.0164. Turning to VDAC2 C210 (UniProt P45880), the “log2 ratio” value was 1.39 (active). Turning to CAPZB C206 (UniProt P47756), the “log2 ratio” value was 0.316. With APEX1 C93 (UniProt P27695), the “log2 ratio” value was 0.0645. For VDAC2 C227 (UniProt P45880) the value was 1.39 (active); for ANXA7 C285 (UniProt P20073), 0.0794; for ACAA2 C116 (UniProt P42765), 1.22 (active).

As for UniProt P49591_C431, the “log2 ratio” value was -0.00377. With GART C466 (UniProt P22102), the “log2 ratio” value was 0.199.

On to SCP2 C94 (UniProt P22307), for which the “log2 ratio” value is 0.136. As to IARS C433 (UniProt P41252), the “log2 ratio” value was -0.0103. With CAST C408 (UniProt P20810), the “log2 ratio” value is 1.01 (active). Regarding HSP90B1 C645 (UniProt P14625), the “log2 ratio” value was -0.0466. For the target CYC1 C219 (UniProt P08574), the “log2 ratio” value is 0.0599. For PDHB C306 (UniProt P11177) the value was -0.122; for HNRNPA1 C175 (UniProt P09651), -0.128; for OAT C253 (UniProt P04181), 0.0787.

Consider PCNA C62 (UniProt P12004), for which the “log2 ratio” value is 0.0598. As for RANBP2 C1296 (UniProt P49792), the “log2 ratio” value is 0.543. Turning to HNRNPM C114 (UniProt P52272), the “log2 ratio” value was -0.0182. UniProt P26367_C94: the “log2 ratio” value is 0.097.
